Shown are actives, neighbours in structure and some others; about 11% of the full set was active somewhere.
HPGD block: qHTS Assay for Inhibitors of HPGD (15-Hydroxyprostaglandin Dehydrogenase). Potency, µM, hits mostly inhibitors. purified HPGD, NADH fluorescence kinetic, PGE2 substrate. 150,000 compounds, 4.3% hits. AID 894, 2007
Target sequence (P15428 whole entry, looked up): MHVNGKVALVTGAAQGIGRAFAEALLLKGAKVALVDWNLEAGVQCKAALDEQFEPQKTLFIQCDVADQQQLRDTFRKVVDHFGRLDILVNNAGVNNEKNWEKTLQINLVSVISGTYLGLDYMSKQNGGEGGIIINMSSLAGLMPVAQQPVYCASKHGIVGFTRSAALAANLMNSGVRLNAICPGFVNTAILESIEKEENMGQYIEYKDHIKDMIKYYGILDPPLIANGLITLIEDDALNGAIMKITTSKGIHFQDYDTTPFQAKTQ
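NADH formation kinetics: reaction with 30 uM PGE2 and 1 mM NAD+ (final), 20 nM enzyme, Tris-HCl pH 8 with Tween 20, after 15 min compound preincubation at room temperature. Fluorescence change, last versus first of five reads.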
ALDH1A1 inh: qHTS Assay for Inhibitors of Aldehyde Dehydrogenase 1 (ALDH1A1). Aldehyde dehydrogenase 1A1 (Homo sapiens), P00352. AID 1030, 2008. Potency, µM (series often up to 75.3 µM), hits mostly inhibitors. 220,000 compounds, 7.3% hits. Purified ALDH1A1, NADH fluorescence, propionaldehyde substrate
IMPase cell inh: qHTS Assay for Identifying the Cell-Membrane Permeable IMPase Inhibitors | CHO-M1 cells, IP1 accumulation, HTRF TR-FRET ratio | inhibition (IP1 accumulation), % at 46.1 µM | 120,000 tested, under 10 active; active means well fitted curve in the direction sought with a large enough effect in the signal ratio, not every such curve was filed as active; inconclusive means small, poorly fitted or top-dose-only effect, or a change in a side signal; inactive means no such curve, though single readings can be large or run the other way; the % refers to the signal ratio;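 further: cells stimulated with carbachol in lithium chloride buffer; higher means more IMPase inhibition seen as more IP1 and lower FRET ratio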
Target sequence (P97697 whole entry, looked up): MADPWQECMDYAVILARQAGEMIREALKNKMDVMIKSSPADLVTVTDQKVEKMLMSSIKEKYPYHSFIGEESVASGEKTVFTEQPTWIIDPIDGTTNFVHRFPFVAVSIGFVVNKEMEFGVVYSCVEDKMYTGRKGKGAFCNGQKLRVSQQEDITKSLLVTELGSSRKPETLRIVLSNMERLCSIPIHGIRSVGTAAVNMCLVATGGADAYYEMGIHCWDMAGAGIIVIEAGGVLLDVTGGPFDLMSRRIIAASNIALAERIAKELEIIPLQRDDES
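CHO-M1 cells (CHO stably expressing M1 receptor), compound up to 46 uM final, stimulated with carbachol (50 uM as added) in buffer with 50mM LiCl, pH 7.4, 30 min at 37C. Cytosolic IP1 read by TR-FRET; AC50 from Hill fits.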
PNC assembly inh: High Content Assay for Compounds that inhibit the Assembly of the Perinucleolar Compartment. activity change (PNC), negative = inhibition, % at 10 µM. PC3M PTB-GFP, PNC prevalence imaging, 16 h; active compounds read low. 140,000 compounds, 3.1% hits;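 active means readout at or below -70, meaning at least 70% loss of cells showing the perinucleolar compartment, a nuclear body marking cancer cells; inconclusive means readout between -30 and a set limit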
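Compounds are pinned in duplicate onto adhered PC3M cells stably expressing GFP-tagged PTB and incubated 16 h at 37 C. Cells are then fixed, nuclei stained with Hoechst, and PNC-positive cells counted.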
IMPase Li cell: qHTS Assay for Identifying the Cell-Membrane Permeable IMPase Inhibitors: Potentiation with Lithium; 210,000 compounds, 0.35% hits; AID 1457, 2008; Potency, µM (doses to about 59.4 µM), most hits filed as inhibitors; CHO-M1 cells, IP1 TR-FRET (IP-One), carbachol + lithium; active means well fitted inhibition curve with a large enough effect; inconclusive means small, poorly fitted or top-dose-only effect; inactive means no such curve, though single readings can be large or run the other way;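 further: IP1 builds up when IMPase is blocked and the TR-FRET signal falls; nearly all actives have a fitted effect of over 50% in size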
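CHO-M1, 2000 cells/well, 16–30 h culture; cpd + low Li+, 30 min 37C; lysis with d2-IP1/Eu-anti-IP1 Ab, 10 min RT; TR-FRET 665/620 ratio and 620 channel; AC50 via Hill.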
Each line names hits and unclear results; the compound was inactive in the other large screens; ! = a repeat was not active. Unless noted, the call rests on the fitted dose curve; in most records, active means well fitted inhibition curve with a large enough effect (not every such curve was filed as active); inconclusive means small, poorly fitted or top-dose-only effect, or another doubt; inactive means no such curve, though single readings can be large or run the other way.

O=C(O)CP(=O)(O)O	HPGD block 32µM!
Cc1ccccc1C1C(C#N)=C2N=C(N)c3c(sc4c3CCCCC4)N2C2=C1C(=O)CCC2 (configuration not stated)	ALDH1A1 inh 2.2µM
CCOC(=O)C1CCN(C(=O)CCCN2C(=O)c3ccccc3C2=O)CC1	ALDH1A1 inh inconclusive
CC(=C1C(=O)c2ccccc2C1=O)N1CCc2ccccc2C1	ALDH1A1 inh 8.91µM, PNC assembly inh inconclusive
CC(C)[C@@H](CC(=O)N[C@@H]1CCCC[C@H]1C(=O)N[C@H](CC(=O)N[C@@H](CCC(=O)O)CC(=O)O)Cc1ccccc1)NC(=O)C[C@H](Cc1ccccc1)NC(=O)[C@@H]1CNCC[C@H]1N	none (no result: IMPase cell inh, PNC assembly inh)
COc1cccc(Cn2c(-c3nonc3N)nc3ccccc32)c1	PNC assembly inh -111.4
O=C1NN(c2ccccc2)C(=O)/C1=C/c1ccc(-c2ccc(Cl)c(C(=O)O)c2)o1	ALDH1A1 inh 13µM (no result: HPGD block, IMPase cell inh, PNC assembly inh)
O=C(NCCc1ccc(Cl)cc1)/C(=C/c1cccnc1)NC(=O)c1ccccc1	none (no result: IMPase cell inh)
CNC(=O)c1sc(-c2ccc(Cl)cc2)nc1C	PNC assembly inh -90
CC1(C)CC(=O)C(N=Nc2ccc3ncsc3c2)=C(O)C1	ALDH1A1 inh 4.47µM, IMPase cell inh inconclusive
O=C(CSc1nc(-c2ccco2)cc(C(F)(F)F)n1)Nc1ccc(C(=O)N2CCOCC2)cc1	HPGD block 22µM, PNC assembly inh -100
CC(C)C(NC=C1C(=O)OC(C)(C)OC1=O)C(=O)O (configuration not stated)	ALDH1A1 inh 8.9µM
Cc1ccc(OCc2nnc(SCC(=O)c3ccccc3)n2Cc2ccco2)cc1	ALDH1A1 inh inconclusive
O=C(Nc1ccc([N+](=O)[O-])cc1)Nc1ccc(OC(F)F)c(Cl)c1	PNC assembly inh -113 (no result: IMPase cell inh)
O=C(COC(=O)C(O)c1ccccc1)NC12CC3CC(CC(C3)C1)C2 (configuration not stated)	ALDH1A1 inh 32µM
CCOC(=O)c1c(-c2cccs2)csc1NC(=O)c1ccco1	HPGD block inconclusive, PNC assembly inh -100.0
CCc1c(C)sc(NC(=O)C2CCCCC2C(=O)O)c1C(N)=O (configuration not stated)	HPGD block 4µM, ALDH1A1 inh 1.6µM
S=c1[nH]nc(-c2cccnc2)n1/N=C/c1ccco1	ALDH1A1 inh inconclusive (no result: HPGD block, IMPase cell inh, PNC assembly inh)
OCCC1CN(CCCn2cccn2)CCN1Cc1ccccc1 (configuration not stated)	none (no result: HPGD block, IMPase cell inh, PNC assembly inh)
COc1ccc(CNC(=O)CN(Cc2ccc(OC)cc2)C(=O)c2csnn2)cc1	ALDH1A1 inh 2.2µM (no result: HPGD block, IMPase cell inh, PNC assembly inh)
CCOc1ccccc1NC(=O)C(=O)NCCC1=CCCCC1	none (no result: HPGD block, IMPase cell inh, PNC assembly inh)
O=C1NC(c2ccccc2)=N/C1=C/c1ccco1	HPGD block inconclusive, ALDH1A1 inh 18µM
COC(=O)C(Cc1ccccc1)NC(=O)C(CC(C)C)NC(=O)OC(C)(C)C (configuration not stated)	PNC assembly inh -112.0 (no result: IMPase cell inh)
COc1cccc(-c2nc(-c3ccc(NC(=O)Cc4ccccc4OC)cc3)no2)c1	ALDH1A1 inh inconclusive, PNC assembly inh inconclusive
O=C(/C=C/NNC(=O)c1ccccc1)c1ccc(Br)cc1	ALDH1A1 inh inconclusive
CC1(C)c2ccccc2N2CCC(=O)NC21/C=C/c1ccco1 (configuration not stated)	none
Nc1nc2c(nc(Sc3ccc(Cl)cc3)n2C2OC(CO)C(O)C2O)c(=O)[nH]1 (configuration not stated)	none (no result: IMPase cell inh, PNC assembly inh)
CCOc1cccc(C(=O)NC(=S)Nc2ccc3c(c2)OCCO3)c1	ALDH1A1 inh 4µM (no result: HPGD block, IMPase cell inh, PNC assembly inh)
CC(C)Cn1cc(Cl)c(=O)n(CC(C)C)c1=O	none (no result: HPGD block, IMPase cell inh, PNC assembly inh)
CN(C1CCCCC1)S(=O)(=O)c1ccc(NC(=S)NC(=O)c2cccs2)cc1	ALDH1A1 inh 22µM
COc1ccc2[nH]cc(CCNc3ccnc(-c4ccc(N(C)C)cc4)n3)c2c1	ALDH1A1 inh inconclusive (no result: HPGD block, IMPase cell inh, PNC assembly inh)
CC1CC2(C)Oc3ccccc3C3OCC1(COC(=O)Nc1ccccc1)C(C)C32 (configuration not stated)	none (no result: PNC assembly inh)
COc1ccccc1CN1CCCC2(CCN(C(=O)c3ccncc3)CC2)C1	ALDH1A1 inh inconclusive (no result: IMPase cell inh, PNC assembly inh)
CCCN1C(=O)C(NC(=O)c2ccncc2)(C(F)(F)F)C2=C1CC(C)(C)CC2=O (configuration not stated)	ALDH1A1 inh 7.1µM
CCNS(=O)(=O)c1ccc(NC(=O)c2ccc(Cn3cc(Br)cn3)o2)cc1	none (no result: IMPase cell inh)
CN(C)S(=O)(=O)c1ccc(/C(O)=C2/C(=O)C(=O)N(CCN3CCCCC3)C2c2cccnc2)cc1 (configuration not stated)	ALDH1A1 inh 22.4µM (no result: IMPase cell inh, PNC assembly inh, IMPase Li cell)
COc1ccccc1C(=O)Nc1ccc(S(=O)(=O)Nc2nc(C)cc(C)n2)cc1	none (no result: HPGD block, ALDH1A1 inh, PNC assembly inh, IMPase Li cell)
CCC1CCc2nc3sc(C(=O)Nc4ccc(C)cc4)c(N)c3cc2C1 (configuration not stated)	none (no result: HPGD block, ALDH1A1 inh, PNC assembly inh, IMPase Li cell)
CSC1=C(C#N)C(c2ccccc2C)C(C#N)=C(N)N1 (configuration not stated)	ALDH1A1 inh 22.4µM
Cc1ccnc(NC(c2ccccc2O)c2oc(CO)cc(=O)c2O)c1 (configuration not stated)	ALDH1A1 inh 13µM (no result: HPGD block, IMPase cell inh, PNC assembly inh)
COCCn1nnnc1SCC(=O)c1ccc(F)cc1	none (no result: IMPase cell inh)
O=C(NC1CCCCC1)C(=S)NCCc1ccccc1	ALDH1A1 inh 17.8µM (no result: HPGD block, IMPase cell inh, PNC assembly inh)
COc1ccc(/C=C/C(=O)CC(O)(c2ccccc2)C(F)(F)F)cc1 (configuration not stated)	ALDH1A1 inh inconclusive, PNC assembly inh -100
COc1ccc(N2CCN(C(=O)/C=C/c3ccco3)CC2)cc1	ALDH1A1 inh 22µM (no result: HPGD block, IMPase cell inh, PNC assembly inh)
CN(CCOc1ccc(-c2ccn(S(=O)(=O)c3cccc4ccccc34)n2)cc1)c1ccccn1	PNC assembly inh -89
O=C1CCCC(=O)C1=Cc1c[nH]c2ccccc12	HPGD block 22µM, ALDH1A1 inh inconclusive
COc1cccc(N2C(C(C)=O)=NN(c3ccccc3)C2c2ccc(N3CCOCC3)cc2)c1 (configuration not stated)	ALDH1A1 inh 14µM, PNC assembly inh inconclusive (no result: IMPase cell inh)
COc1cccc(C2CC(=O)Nc3c2ccc(C)c3C)c1OC (configuration not stated)	none (no result: HPGD block, ALDH1A1 inh, PNC assembly inh, IMPase Li cell)
